# Compounds with a hit are over-represented: about 7.6% of the library has one in this group of screens.
# BRCA1 expr up: qHTS Assay to Identify Small Molecule Activators of BRCA1 Expression. MCF7-BRCA1-FFLuc reporter, luminescence, 48 h; response scale: scaled: vehicle 0%, 10 µM genistein 100%. Potency, µM (series often up to 46.1 µM), inactives show at the highest dose activation, actives largely listed as activators. actives 1.1% (n = 380,000). AID 624202, 2012; also: potency is read from the fitted curve at half-maximal effect; nearly all actives have a fitted effect of over 80% in size
#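 Compounds are tested at multiple concentrations on MCF7 BRCA1-luciferase reporter cells seeded at 2000 per well; after 48 h, a single luminescence end-point is taken and curves fitted to the normalized data.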
# RORg inh: qHTS for inhibitors of ROR gamma transcriptional activity. actives 5.4% (n = 310,000). Drosophila S2 Gal4-RORgamma UAS-luciferase reporter, 20 h. Nuclear receptor ROR-gamma (Mus musculus), P51450. Potency, µM (highest dose often 53.6 µM), inactives show at the top dose activity change, negative = inhibition, usual class: inhibitors; also: potency is read from the fitted curve at half-maximal effect; % is scaled to controls: 0 for no effect and ±100 for the full control effect; nearly all actives have a fitted effect of over 60% in size
# Target sequence (P51450 whole entry, looked up, the tested form may be a part): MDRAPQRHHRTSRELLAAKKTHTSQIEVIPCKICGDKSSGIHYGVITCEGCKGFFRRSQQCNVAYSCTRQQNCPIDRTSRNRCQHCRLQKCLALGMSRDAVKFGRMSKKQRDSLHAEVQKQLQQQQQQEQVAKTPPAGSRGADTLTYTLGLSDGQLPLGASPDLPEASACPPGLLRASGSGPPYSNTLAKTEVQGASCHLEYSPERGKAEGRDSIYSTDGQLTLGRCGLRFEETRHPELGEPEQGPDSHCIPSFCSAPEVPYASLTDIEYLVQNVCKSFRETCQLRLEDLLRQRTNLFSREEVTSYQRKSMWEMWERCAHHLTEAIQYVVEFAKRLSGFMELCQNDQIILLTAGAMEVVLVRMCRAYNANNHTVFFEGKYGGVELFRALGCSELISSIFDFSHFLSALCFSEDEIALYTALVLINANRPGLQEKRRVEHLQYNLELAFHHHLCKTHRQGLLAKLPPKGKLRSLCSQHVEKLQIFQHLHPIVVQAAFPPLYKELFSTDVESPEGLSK
#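 Drosophila Schneider cells stably carrying a metallothionein-driven Gal4 DBD–ROR gamma fusion and a UAS-Photinus luciferase reporter were exposed to compound for 1 hr, then induced with copper sulfate (700 uM final) for 20 hr at ambient temperature before luminescence reading.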
# Gal4-VP16 FLuc: VP16 counterscreen qHTS for inhibitors of ROR gamma transcriptional activity; actives 3.5% (n = 310,000); Drosophila S2 Gal4-VP16 UAS-luciferase, luminescence, 20 h; Potency, µM (titrated, usually from 53.6 µM), for inactives: top-dose activity, negative = inhibition, actives largely listed as inhibitors; AID 2546, 2010;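 also: Gal4-VP16 expression switched on by copper sulfate through the metallothionein promoter; potency is read from the fitted curve at half-maximal effect; % is scaled to controls: 0 for no effect and ±100 for the full control effect; nearly all actives have a fitted effect of over 50% in size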
# p53 reactivator: qHTS assay for re-activators of p53 using a Luc reporter; actives 0.063% (n = 320,000); H1299 p53-A138V BP100-luciferase reporter, luminescence, 24 h; Potency, µM (top dose mostly 92.2 µM), for the others: top-dose activity change, positive = activation, hits mostly activators; AID 504706, 2011; also: potency is read from the fitted curve at half-maximal effect; % of control where 0% means no effect; nearly all actives have a fitted effect of over 45% in size
#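 H1299 (p53-null), stable ts p53-A138V + BP100-Luc; 1000 cells/well, Opti-MEM/10% FBS; cpd 4 pt, 1:5; 24 h, 37 deg C, 5% CO2; detection reagent 10 min RT; luminescence.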
# ELG1 DNA repair: qHTS screen for small molecules that inhibit ELG1-dependent DNA repair in human embryonic kidney (HEK293T) cells expressing luciferase-tagged ELG1; HEK293T ELG1-luciferase reporter, luminescence, 16 h; DNA damage induced by 5-fluorouridine; Potency, µM (series often up to 46.1 µM), inactives show at the top dose activity change, negative = inhibition, usual class: inhibitors; actives 2.3% (n = 330,000); AID 504467, 2011; also: potency is read from the fitted curve at half-maximal effect; % is scaled to controls: 0 for no effect and ±100 for the full control effect; nearly all actives have a fitted effect of over 55% in size
#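 DMSO vehicle served as the neutral condition. Each well held 2,000 cells given 5-fluorouridine plus compound; after 16 hr at 37 °C/5% CO2, ONE-Glo was added and luciferase measured 30 min later.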
# Giardia killer: Small Molecules that selectively kill Giardia lamblia: qHTS | Giardia lamblia trophozoite viability | activity change, % at 7.66 µM, hits read low | actives 0.15% (n = 340,000); in the data active = activity change below about -80%; inconclusive = between about -30% and that limit;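 also: parasites exposed to compound for two days anaerobically before the ATP read; % is scaled to controls: 0 for no effect and ±100 for the full control effect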
#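 Trophozoite viability was measured as ATP-dependent luminescence, read 15-30 min after reagent addition. Before that, parasites at 100 cells/well were exposed to compounds for 48 h, anaerobically, at 37 deg C.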
# The depositor's hits bear a star; ? = inconclusive; nt = no result shown; ! = a repeat was not active; [ ] = dose if it differs, or a comment. Unless noted, calls follow the shape of the dose curve; as a rule, active = well fitted curve in the direction sought with a large enough effect; inconclusive = small, poorly fitted or top-dose-only effect, or another doubt; inactive = no such curve, though single readings can be large; an effect the other way counts as inactive or inconclusive.
SMILES,BRCA1 expr up,RORg inh,Gal4-VP16 FLuc,p53 reactivator,ELG1 DNA repair,Giardia killer
Cc1ccc(CNC(=O)Cn2c(=O)n(-c3cccc(Cl)c3)c(=O)c3sc4ccccc4c32)cc1,-9.5%,nt,nt,nt,nt,nt
CC1(C)CC(=O)C=C(NNC(=O)c2cccnc2)C1,-22.0%,2.2%,-4.9%,-0.3%,?,1.4
O=C(COc1cccc(Br)c1)N/N=C1\CCCc2ccccc21,0.0%,-0.9%,-4.5%,7.1%,?,8.1
CN(C)c1nc(NCc2ccccc2)nc(N/N=C/c2cccc(Br)c2)n1,-41.2%,3.55µM*,11.2µM*,2.1%,?,14.0
O=C1CSC(=S)N1N=Cc1cccc2ccccc12,-30.5%,nt,nt,nt,nt,10.7
COC(=O)c1ccc(CN(c2ccc(C)cc2)S(=O)(=O)c2ccc3c(c2)OCCO3)o1,-32.3%,-3.0%,-3.7%,-6.1%,20.6µM*,-17.3
CC1Oc2ccccc2N(CC(=O)c2ccccc2)C1=O (configuration not stated),19.1%,-25.3%,-8.4%,?,15.9%,10.8
CC(C)(C)OC(=O)C1=NOC2(C=CC(=O)C=C2)C1,nt,?,12.6µM*!,nt,nt,nt
CC1=NN(C(=O)c2ccc(Cn3nc(C)c([N+](=O)[O-])c3C)o2)C(O)(C(F)(F)F)C1 (configuration not stated),-7.8%,2.51µM*,7.08µM*,-4.2%,?,10.2
Cc1cc2oc(=O)cc(CN(Cc3ccccc3)Cc3ccccc3)c2cc1Cl,-13.7%,nt,nt,nt,nt,nt
O=[N+]([O-])c1cccc(Cl)c1CSc1ccccn1,11.1%,-16.3%,8.5%,0.4%,9.2%,-12.3
CNC(=S)NC1CC2CCC(C1)N2Cc1ccccc1 (configuration not stated),3.2%,-14.5%,0.5%,-1.0%,7.1%,21.9
COc1ccc(C2(C)CC(=O)NC2=O)cc1 (configuration not stated),-2.6%,-7.2%,-0.5%,13.7%,0.0%,-8.9
Cc1cccc(C(=O)Nc2nnc(C3=COCCO3)o2)c1,-3.0%,0.501µM*,1µM*,20.1%,-0.9%,11.5
COc1ccc(Nc2nc(N)nc(CSc3nnc(N)s3)n2)cc1,?,?,-1.1%,?,?,2.4
CCOc1ccccc1N1C(=O)c2ccc(C(=O)Nc3cccnc3)cc2C1=O,-5.8%,18.3%,12.6µM*,1.0%,10.6%,-2.4
Cc1ccccc1Nc1ncnc2c1cnn2Cc1ccccc1,-31.5%,-5.3%,1.3%,-3.5%,?,-4.7
S=c1nc2ccccc2c2nc(-c3ccccc3)[nH]n12,-23.0%,0.0891µM*,0.355µM*,?,?,-9.7
CCOc1ccccc1N1CCN(C(=O)c2cc(-c3cc(OC)ccc3OC)nc3ccccc23)CC1,-47.5%,0.4%,3.0%,-10.6%,6.51µM*,?
NNC(=O)c1cccn(Cc2ccc(Cl)cc2Cl)c1=O,-25.6%,-14.1%,6.9%,-0.3%,?,-0.7
Cc1[nH]n(-c2ccccc2)c(=O)c1C(=O)c1ccc([N+](=O)[O-])cc1,0.0%,36.3%,-5.3%,1.0%,-2.8%,-5.2
O=C(NC(=S)Nc1cccc2ncccc12)c1cccs1,-20.8%,8.91µM*,-18.4%,1.2%,-6.3%,14.2
CCOC(=O)C[C@H]1c2cc(C(F)(F)F)ccc2S(=O)(=O)N1C(C)C,-14.6%,nt,nt,nt,nt,5.3
CC(Oc1ccc(Cl)cc1Cl)c1nc(-c2ccc(NC(=O)c3ccncc3)cc2)no1 (configuration not stated),-77.3%,?,12.6µM*,0.9%,18.4µM*,10.9
COc1ccc(NC(=S)NC(=O)Cc2ccccc2)c(OC)c1,-44.7%,14.1µM*,11.2µM*,nt,?,6.0
SMILES,BRCA1 expr up,RORg inh,Gal4-VP16 FLuc,p53 reactivator,ELG1 DNA repair,Giardia killer
CC(=NNS(=O)(=O)c1ccc([N+](=O)[O-])cc1)c1ccc(C)cc1,-24.1%,nt,nt,nt,nt,10.0
O=C(Nc1ccc(N2CCCCC2)cc1)c1cncc(Br)c1,?,14.0%,1.1%,6.1%,-11.2%,-7.5
O=C(Nc1ccc(Br)cc1)C1CC(O)CN1C(=O)OCc1ccccc1 (configuration not stated),-14.8%,-9.2%,16.2%,-3.3%,5.6%,-1.9
COC(=O)[C@H](Cc1ccc(O)cc1)NCCCn1cnc(C(=O)Nc2ccc(C)c(C)c2)n1,-7.2%,nt,nt,nt,nt,23.6
CC(C)Nc1ccccc1,7.2%,23.2%,-6.6%,-2.6%,7.9%,1.6
CCN1c2ccccc2-c2nc3ccccc3n2C1c1ccccn1 (configuration not stated),-22.4%,8.91µM*,-11.0%,-14.8%,-15.6%,-4.2
Cc1nnc(SC(C)C(=O)Nc2ncc(Cl)cc2Cl)n1Cc1ccccc1 (configuration not stated),-10.9%,?,28.2µM*,-16.4%,-3.3%,-10.6
Cc1cc(C)c(C)c(S(=O)(=O)N2CCC(C(=O)OCC(=O)NC3CCS(=O)(=O)C3)CC2)c1C (configuration not stated),-14.7%,nt,nt,-7.1%,13.6%,-9.6
Cc1ccc(C)c(S(=O)(=O)N2CCN(C(=O)c3ccc(N4CCCC4)c([N+](=O)[O-])c3)CC2)c1,-12.5%,68.1%,-2.4%,-7.4%,20.6µM*,46.7
N#Cc1ccccc1OCC(=O)NCc1ccccc1CN1CCCC1,-12.7%,nt,nt,?,?,5.8
CC1CCCCC1NC(=O)CCCCCn1c(=S)[nH]c2ccccc2c1=O (configuration not stated),-10.2%,15.8µM*,6.5%,23.1%,?,-0.4
CC(C)(C)c1cc(C(=S)N2CCCC2)cc(C(C)(C)C)c1O,-20.0%,6.31µM*,5.01µM*,?,9.3%,4.3
Cc1ccc2nc(SCc3nc4ccccc4c(=O)[nH]3)[nH]c2c1,3.98µM*,-24.2%,?,-0.1%,?,-0.3
Cn1nnnc1NCc1ccccc1F,1.3%,0.631µM*,3.2%,4.5%,-0.1%,0.3
CCOC(=O)c1ccc(-c2c(-c3cc(OC)c(OC)c(OC)c3)noc2C)cc1F,-37.8%,-23.6%,1.7%,18.1%,?,0.6

# Screening results from PubChem.
